Assay outcomes (PubChem BioAssay)
This excerpt belongs to a sample that is enriched for hits.
YopH inh = inhibitors of Yersinia enterocolitica YopH tyrosine phosphatase. fluorescence Ex485/Em525. inhibition, % (no concentration beside the values). 140,000 tested, 0.16% active. AID 898; in the data active means inhibition above about 50%
Mtb RmlCD inh = blocks M. tuberculosis RmlC and RmlD coupled enzymes; RmlC+RmlD coupled enzyme assay, percent inhibition; primary screen in compound mixtures; 160,000 tested, 0.03% active; inhibition, % at 3.6 µM; in the data active means inhibition mostly above about 34%, no sharp cut-off
Target sequence (P9WH09 whole entry, looked up): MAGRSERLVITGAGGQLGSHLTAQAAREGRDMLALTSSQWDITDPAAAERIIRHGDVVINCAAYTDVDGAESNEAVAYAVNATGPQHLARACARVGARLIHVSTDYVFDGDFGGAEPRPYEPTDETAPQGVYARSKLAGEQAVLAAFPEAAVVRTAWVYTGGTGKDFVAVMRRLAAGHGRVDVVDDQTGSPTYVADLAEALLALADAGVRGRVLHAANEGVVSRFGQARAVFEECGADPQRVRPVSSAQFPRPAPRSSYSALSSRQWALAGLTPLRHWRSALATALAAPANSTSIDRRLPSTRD
Target sequence (P9WH11 whole entry, looked up): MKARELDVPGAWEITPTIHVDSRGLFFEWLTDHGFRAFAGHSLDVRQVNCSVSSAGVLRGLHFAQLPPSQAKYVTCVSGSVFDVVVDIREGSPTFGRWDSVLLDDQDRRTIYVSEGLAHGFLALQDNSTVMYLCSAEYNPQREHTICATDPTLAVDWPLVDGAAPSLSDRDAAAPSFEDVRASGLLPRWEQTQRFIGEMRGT
* marks the source's active call; other numbers are inactive results.

`O=C(Cc1nc(-c2ccc([N+](=O)[O-])cc2)cs1)Nc1ccccc1` gave YopH inh -28.9 and Mtb RmlCD inh 12.3.
`COc1cccc(S(=O)(=O)Nc2cccc(C(=O)N3CCOCC3)c2)c1` gave YopH inh 1.6.
For COc1ccc(C(=O)C2CCCN(Cc3cn[nH]c3-c3ccc(F)cc3)C2)cc1OC (configuration not stated) the results were Mtb RmlCD inh -11.2.
For COc1ccccc1-c1c(C)nn2c(N3CCCCCC3)cc(C)nc12 the results were YopH inh 81.3* and Mtb RmlCD inh 2.1.
O=c1[nH]c(Nc2ccc(F)cc2)cc2ccccc12 was read as YopH inh 90.3* and Mtb RmlCD inh -0.6.
For O=C(c1ccc(Cl)cc1)[C@@H]1[C@@H]2C(=O)N(c3ccc(Cl)cc3)C(=O)[C@@H]2C2c3ccccc3C=NN21 (some centres not stated) the results were YopH inh -13.8 and Mtb RmlCD inh 4.3.
For CC(C)Cn1c2c(c(O)c(C(=O)Nc3nc4ccccc4s3)c1=O)CCCC2 the results were Mtb RmlCD inh 82.1*.
For CCOC(=O)c1c(C)[nH]c(C)c1C(=O)COC(=O)c1cccc(C)c1O the results were YopH inh 2.2 and Mtb RmlCD inh 18.3.
`CCCn1nnc(NC(=O)/C=C/c2ccco2)n1` gave Mtb RmlCD inh -7.4.
For CC(C)NC(=O)CSc1nc(-c2ccccc2)cs1 the results were Mtb RmlCD inh -5.6.
`COc1ccc(/C=N/NC(=O)CCn2cnc(-c3ccccc3)c2-c2ccccc2)cc1OC` gave YopH inh -4.7 and Mtb RmlCD inh 6.5.
For CCOC(=O)c1sc(Nc2nc3c(OC)cccc3s2)nc1C the results were YopH inh -38.4 and Mtb RmlCD inh 73.8*.
For Cc1nc2ccccc2nc1N/N=C/c1ccc(O)cc1 the results were Mtb RmlCD inh 3.5.
CN(CC(=O)N1CCCc2c1c(=O)oc1ccc(O)cc21)Cc1ccccc1 was read as YopH inh 51.0* and Mtb RmlCD inh 30.4.
`Cc1c(/C=C/C(=O)c2cccs2)cnn1C` gave YopH inh -1.6.
CCC(C)C(NS(=O)(=O)c1ccc(C)cc1)C(=O)Oc1ccc2c3c(c(=O)oc2c1)CCC3 (configuration not stated) was read as YopH inh -34.3.
COCCCNC(=O)CC(NS(=O)(=O)c1ccc(F)cc1)c1ccc(OC)cc1 (configuration not stated) was read as YopH inh 68.2* and Mtb RmlCD inh -7.9.
COC(=O)CCC(=O)Oc1ccc(OC(=O)CCC(=O)OC)cc1 was read as YopH inh 59.1*.
Screening N#CC1=C(N)OC2=C(C(=O)CCC2)[C@]12C(=O)N(CC(N)=O)c1ccccc12 returned YopH inh -50.3.
`C=C(C)CCC1(C)NC(=O)N(c2ccccc2)N1` (configuration not stated) gave Mtb RmlCD inh 0.9.
`COc1ccc(Cl)cc1C(=O)NNC(=O)C1COc2ccccc2O1` (configuration not stated) gave Mtb RmlCD inh -8.6.
`CCOC(=O)c1cnc2ccc(C)cn2c1=O` gave Mtb RmlCD inh 9.1.
COc1cc(C(=O)CSc2nncn2C)cc(OC)c1OC was read as YopH inh -26.0 and Mtb RmlCD inh 3.1.
O=C(c1ccco1)[C@@H]1[C@@H]2C(=O)N(c3ccc(F)cc3)C(=O)[C@@H]2[C@H]2C=Cc3ccccc3N21 was read as YopH inh 39.5 and Mtb RmlCD inh -5.6.
CCn1c(-c2cc(OC)c(OC)c(OC)c2)n[nH]c1=S was read as YopH inh 95.7*.
Screening COCCCNC(=O)CC(NS(=O)(=O)c1ccc(C)cc1)c1ccco1 (configuration not stated) returned YopH inh -25.8 and Mtb RmlCD inh 4.3.
Screening CN(C)CC/C=C1\c2ccccc2COc2ccccc21 returned YopH inh -22.6.
For O=C(c1ccco1)[C@@H]1[C@@H]2C(=O)N(c3ccc(Br)cc3)C(=O)[C@@H]2C2c3ccccc3C=CN21 (some centres not stated) the results were YopH inh 88.0*.
COc1ccc(NC(=O)N2CCCC(C(=O)NC(C)C)C2)cc1 (configuration not stated) was read as YopH inh -30.4.
For Oc1ccc(Nc2nc3ccccc3nc2Nc2ccc(O)cc2)cc1 the results were YopH inh 70.5* and Mtb RmlCD inh -5.0.
Screening O=c1[nH]c(-c2ccccn2)cc2ccccc12 returned YopH inh -32.0 and Mtb RmlCD inh -6.1.
For Cc1cc2ccccc2c(=O)[nH]1 the results were YopH inh -13.5 and Mtb RmlCD inh 6.2.
For Cc1cccn2c(=O)c3cc(C(=O)NC(C)C)c(=N)n(Cc4ccncc4)c3nc12 the results were YopH inh -34.2 and Mtb RmlCD inh 6.4.
CCCCCCc1nc2ccccc2c(=O)n1NC(=O)c1c(O)c2c(n(CC(C)C)c1=O)CCCC2 was read as YopH inh 4.9 and Mtb RmlCD inh 6.8.
